Screens as filed in PubChem.
RecA intein inh: Mtb RecA intein splicing inhibition | P9WHJ3 | cell-free RecA intein splicing, fluorescence | inhibition, % (concentration not given with the values) | actives 0.75% (n = 290,000); in the data active means inhibition above about 30%;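 further: 0% = vehicle wells and 100% = reference inhibitor control wells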
Mtb betalactam: beta-lactam sensitization of Mtb H37Rv | M. tuberculosis H37Rv growth with meropenem, percent inhibition | inhibition, % at 25 µM | actives 0.27% (n = 330,000);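 further: growth measured after seven days incubation then overnight dye step; 0% = bacteria only wells and 100% = bacteria with antibiotic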
Rv3671c inh: inhibitors of M. tuberculosis serine protease Rv3671c | inhibition, % at 5.96 µM | actives 0.048% (n = 320,000) | AID 2606 | P9WHR9; in the data active means inhibition above about 38%;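 further: extracellular domain of Rv3671c used as enzyme; 0% = enzyme with DMSO and 100% = no enzyme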
MazEF act: MazEF (E. coli) toxin RNase activation; P0AE70; FAM/BHQ RNA-DNA oligo cleavage fluorescence, 5 h; activation, % at 20 µM; actives 0.32% (n = 350,000); AID 504720; in the data active means activation above about 50%
Mtb UGM inh: blocks M. tuberculosis UGM enzyme; P9WIQ1; purified UGM, fluorescence polarization probe displacement; inhibition, % at 10 µM; actives 0.06% (n = 320,000); AID 504406; in the data active means inhibition above about 10%, passing the limit was not always enough
Target sequence (P9WIQ1 whole entry, looked up): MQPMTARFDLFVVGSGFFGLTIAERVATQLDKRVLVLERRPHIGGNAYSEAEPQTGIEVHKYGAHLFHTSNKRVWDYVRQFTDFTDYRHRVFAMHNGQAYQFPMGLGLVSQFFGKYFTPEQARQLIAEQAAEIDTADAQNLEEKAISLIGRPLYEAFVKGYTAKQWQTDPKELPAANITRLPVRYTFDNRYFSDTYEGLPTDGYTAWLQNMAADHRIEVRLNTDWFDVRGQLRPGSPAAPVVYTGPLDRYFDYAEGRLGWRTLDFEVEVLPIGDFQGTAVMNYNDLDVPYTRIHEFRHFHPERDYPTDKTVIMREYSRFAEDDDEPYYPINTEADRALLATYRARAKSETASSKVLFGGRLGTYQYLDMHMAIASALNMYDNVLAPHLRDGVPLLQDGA
TcdB inh: blocks C. difficile toxin B glycohydrolase activity; P18177; TcdB glycohydrolase enzymatic assay, plate reader; inhibition, % at 9.99 µM; actives 0.24% (n = 350,000); AID 652162; in the data active means inhibition above about 10%
GFP chromophore: counter-screen GFP chromophore formation inhibition. actives 83% (n = 2,100). EC50, µM. shares compounds with RecA intein inh. cell-free GFP chromophore formation, fluorescence
An asterisk follows results filed as active. Hits are enriched below; roughly 0.97% of the tested compounds scored in any of these assays. Unless noted, how the calls were made is not given here.

For COc1ccc(/C=N/NC(=O)c2cccc([N+](=O)[O-])c2)cc1O the results were RecA intein inh -2, Mtb betalactam 0, Rv3671c inh -7, MazEF act -7, Mtb UGM inh 1 and TcdB inh 1.
`O=C(C[C@@H]1C=C[C@H](NS(=O)(=O)c2ccccc2)[C@@H](CO)O1)NCc1ccc(Cl)c(Cl)c1` gave TcdB inh 0.
For CCO/C=C1/C(=O)N(C)C(=O)c2cc(OC)ccc21 the results were RecA intein inh 85*, Mtb betalactam -7, Rv3671c inh -31, MazEF act 0, Mtb UGM inh -1 and GFP chromophore >38.
Screening CC(C)[C@H](C)NC(=O)N(C)C[C@@H]1OCc2ccccc2-c2c(n(C)c3ccccc23)C(=O)N([C@H](C)CO)C[C@@H]1C returned TcdB inh 0.
CN1C(=O)c2cc(NS(=O)(=O)c3ccc(F)cc3)ccc2OC[C@H]2O[C@@H](CC(=O)NCC(F)(F)F)CC[C@H]21 was read as TcdB inh 1.
For Cc1cc[n+](C2=C([O-])c3ccccc3C(=O)/C2=N\S(=O)(=O)c2cccs2)cc1C the results were RecA intein inh 32*, Mtb betalactam -3, Rv3671c inh -39, MazEF act -2, Mtb UGM inh 7, TcdB inh -7 and GFP chromophore 6.7*.
Screening O=C(C[C@H]1CC[C@H](NC(=O)Nc2ccccc2)[C@@H](CO)O1)NCc1cccc(F)c1 returned TcdB inh 0.
For CCNC(=O)c1ccccc1-c1nc(-c2ccccc2)no1 the results were RecA intein inh 30*, Mtb betalactam 2, Rv3671c inh 4, MazEF act 11, Mtb UGM inh 3, TcdB inh 0 and GFP chromophore >38.
Screening O=C(CS(=O)(=O)c1c[nH]c2ccccc12)Nc1ccc(F)cc1 returned RecA intein inh 0, Mtb betalactam -15, Rv3671c inh -1, MazEF act 5, Mtb UGM inh 3 and TcdB inh 0.
`O=C(CCCCl)Nc1c2c(nn1-c1ccccc1)CSC2` gave RecA intein inh 2, Mtb betalactam -3, Rv3671c inh -5, MazEF act 10, Mtb UGM inh -1 and TcdB inh 0.
Screening CC1=NN(c2ccc(N)cc2)C(=O)C1 returned RecA intein inh 74*, Mtb betalactam 0, Rv3671c inh -9, MazEF act -7, Mtb UGM inh 1, TcdB inh 0 and GFP chromophore 2.9*.
`Cc1nc(S(=O)(=O)NC2CCCCC2)c(C#N)c(C)c1Cl` gave RecA intein inh -1, Mtb betalactam -11, Rv3671c inh 3, MazEF act 2 and Mtb UGM inh -2.
`O=C(Nc1ccccc1F)N1CC(=O)N2[C@H](CO)[C@@H](c3ccc(-c4ccccc4)cc3)[C@@H]2C1` gave TcdB inh 1.
`C[C@H]1CN([C@@H](C)CO)C(=O)c2cc(-c3ccccc3)cnc2O[C@H]1CN(C)C(=O)c1ccccn1` gave TcdB inh 0.
COc1ccc(NC(=O)N2C[C@@H]3[C@H](c4ccccc42)[C@@H](CO)N3Cc2ccccn2)cc1 was read as TcdB inh 0.
For O=C(NC1(O)C(=O)c2ccccc2C1=O)c1ccc(C(F)(F)F)cc1 the results were RecA intein inh 7, Mtb betalactam 4, Rv3671c inh -134, MazEF act -6, Mtb UGM inh 1 and TcdB inh -5.
Screening O=c1oc2cc(Oc3c([N+](=O)[O-])cc(C(F)(F)F)cc3[N+](=O)[O-])ccc2c2c1CCCC2 returned RecA intein inh 41*, Mtb betalactam 85, Rv3671c inh -3, MazEF act 6, Mtb UGM inh 3 and GFP chromophore 0.96*.
